Compound activity as filed in PubChem.
Sampled rows, rich in hits. Any-hit rate of the full collection: about 2.4%.
FEN1 inh: qHTS Assay for the Inhibitors of Human Flap endonuclease 1 (FEN1); Recombinant FEN1 flap cleavage, fluorescence, 15 min; AID 588795, 2011; P39748; hit rate 0.35% among 390,000; Potency, µM (titrated, usually from 114 µM), usual class: inhibitors; note: nearly all actives have a fitted effect of over 65% in size
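Recombinant FEN1 (10 nM) was preincubated with pin-transferred compounds for 15 min at room temperature, then flap DNA substrate (50 nM final) was added. Plates were read at 0 and 15 min, and normalized concentration–response data were fitted to a four-parameter Hill equation.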
Pol eta inh-1: qHTS for Inhibitors of Polymerase Eta. DNA polymerase eta (Homo sapiens), Q9Y253. recombinant Pol eta, fluorescent DNA replication assay. Potency, µM (series often up to 114 µM), most hits filed as inhibitors. hit rate 1.2% among 390,000. AID 588591, 2011
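Pol eta at 10 nM preincubated with compounds 15 min at room temperature; reaction started with fluorescent substrate (50 nM final) and read kinetically at 0 and 10 min.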
Pol kappa inh-1: qHTS for Inhibitors of Polymerase Kappa. purified Pol kappa, fluorescent DNA synthesis assay, 10 min. Potency, µM (titrated, usually from 107 µM), hits mostly inhibitors. hit rate 0.53% among 400,000. AID 588579, 2011
Target sequence (Q9UBT6 whole entry, looked up): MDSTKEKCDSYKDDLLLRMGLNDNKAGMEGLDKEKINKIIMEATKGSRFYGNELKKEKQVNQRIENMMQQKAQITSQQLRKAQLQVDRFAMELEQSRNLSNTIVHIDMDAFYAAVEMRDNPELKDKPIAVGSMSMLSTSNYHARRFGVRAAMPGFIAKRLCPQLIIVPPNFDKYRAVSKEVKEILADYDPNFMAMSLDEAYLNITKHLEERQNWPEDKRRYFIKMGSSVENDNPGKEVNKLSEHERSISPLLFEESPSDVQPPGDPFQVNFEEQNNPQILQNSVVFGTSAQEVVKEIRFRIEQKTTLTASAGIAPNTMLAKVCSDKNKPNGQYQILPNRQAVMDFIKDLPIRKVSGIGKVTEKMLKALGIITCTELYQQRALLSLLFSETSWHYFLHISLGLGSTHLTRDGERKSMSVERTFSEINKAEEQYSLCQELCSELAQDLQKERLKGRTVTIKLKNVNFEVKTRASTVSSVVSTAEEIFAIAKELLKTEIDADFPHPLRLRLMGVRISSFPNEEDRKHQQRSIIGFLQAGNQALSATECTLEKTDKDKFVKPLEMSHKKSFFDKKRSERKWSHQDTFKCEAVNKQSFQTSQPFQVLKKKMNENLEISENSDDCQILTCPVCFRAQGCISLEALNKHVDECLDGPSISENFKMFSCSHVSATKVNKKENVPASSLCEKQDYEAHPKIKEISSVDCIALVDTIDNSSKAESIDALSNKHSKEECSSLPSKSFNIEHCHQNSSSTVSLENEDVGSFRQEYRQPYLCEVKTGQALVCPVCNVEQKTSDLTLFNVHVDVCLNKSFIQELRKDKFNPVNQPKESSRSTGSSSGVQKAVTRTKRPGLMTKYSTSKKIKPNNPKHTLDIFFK
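Inhibition of 10 nM Pol kappa is measured by a fluorescent read-out at 0 and 10 min following addition of 50 nM substrate (final), with a 15-min room-temperature compound preincubation.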
POLI inh: qHTS for Inhibitors of Polymerase Iota. hit rate 1% among 390,000. Potency, µM (doses to about 115 µM), hits mostly inhibitors. Pol iota fluorescent replication assay, 10 min
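Fluorescent replication assay read twice, at 0 min and 10 min after adding 50 nM (final) substrate. Enzyme (10 nM) and compounds were first incubated 15 min at room temperature; enzyme-free buffer wells were negative controls.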
WRN helicase inh: qHTS for Inhibitors of WRN Helicase | hit rate 0.46% among 360,000 | WRN helicase unwinding, fluorescent forked duplex, kinetic | Potency, µM (series often up to 114 µM), most hits filed as inhibitors | AID 651768, 2012 | Bifunctional 3'-5' exonuclease/ATP-dependent helicase WRN (Homo sapiens), Q14191; note: nearly all actives have a fitted effect of over 55% in size
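WRN at 20 nM final preincubated with compound 15 min at room temperature; reaction started with 100 nM fluorophore/quencher forked duplex oligonucleotide and 2 mM ATP final. Unwinding followed kinetically by red fluorescence (ex 525, em 598 nm).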
POLB inh: qHTS Assay for Inhibitors of DNA Polymerase Beta; hit rate 1.3% among 340,000; Pol beta primer extension/strand displacement, fluorescence kinetic; Potency, µM (highest dose often 114 µM), hits mostly inhibitors; P06746; AID 485314, 2010
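Curves were derived by four-parameter Hill fits of normalized qHTS data. The kinetic fluorescent primer-extension read was taken at 0 and 10 min after 50 nM substrate, following a 15 min room-temperature preincubation of 10 nM enzyme with compounds.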
GALK confirm: Confirmation Assay for Inhibitors of Human Galactokinase (GALK); shares compounds with Pol eta inh-1; purified GALK, Kinase-Glo ATP depletion luminescence; Potency, µM (titrated, usually from 115 µM), hits mostly inhibitors; hit rate 70% among 150; AID 2015, 2009
Redox cycling: Confirmatory Assay for Inhibitors of Human Galactokinase (GALK): Phenol-HRP redox assay counterscreen | shares compounds with Pol eta inh-1 | Phenol red-HRP H2O2 redox cycling, absorbance 600 nm | Potency, µM (titrated, usually from 115 µM), most hits filed as inhibitors | hit rate 40% among 150
HEK293 viability: Secondary Assay for Inhibitors of Human Galactokinase (GALK): HEK-293 Cell Viability Assay. AID 2547, 2010. hit rate 10% among 170. shares compounds with Pol eta inh-1. HEK-293 viability, ATP luminescence (CellTiter-Glo), 24/48 h. Potency, µM (titrated, usually from 46.1 µM), usual class: inhibitors
Pol kappa inh-2: qHTS for Inhibitors of Polymerase Kappa: Confirmatory Assay for Cherry-picked Compounds; shares compounds with Pol eta inh-1; purified Pol-kappa, fluorescent strand-displacement substrate; Potency, µM, hits mostly inhibitors; hit rate 76% among 920
Pol eta inh-2: qHTS for Inhibitors of Polymerase Eta: Confirmatory Assay for Cherry-picked Compounds | Pol eta primer extension, TAMRA/BHQ fluorescence, 10 min | Potency, µM, actives largely listed as inhibitors | hit rate 64% among 2,600 | shares compounds with Pol eta inh-1 | AID 720502, 2013
Numbers stand for hits; n = inactive; u = inconclusive; x = no result given; [ ] = remark or other dose. Calls come from the whole dose curve; as a rule, active = well fitted curve in the direction sought with a large enough effect; inconclusive = small, poorly fitted or top-dose-only effect, or another doubt; inactive = no such curve, though single readings can be large; an effect the other way counts as inactive or inconclusive.

SMILES	FEN1 inh	Pol eta inh-1	Pol kappa inh-1	POLI inh	WRN helicase inh	POLB inh	Pol eta inh-2	others
Cc1cc(Cl)n2c(nc3cc(F)c(F)cc32)c1C#N	n	56.2µM	n	6.31µM	n[11.6 µM]	50.1µM	u
COc1cccc(NC(=S)NC(=O)/C=C/c2ccco2)c1	n	45µM	u	28µM	u	40µM	48	Pol kappa inh-2=17
O=C1NC(Cc2ccccc2)C(=O)N1Cc1ccccc1 (stereo not drawn)	n	n	n	n	n	x	x
CCC(=O)c1ccc(OCC(=O)Nc2nc(-c3cccnc3)cs2)cc1	n	12.6µM	n	12.6µM	u	x	67.5
CCC1=C[C@@H]2CN(C1)Cc1c([nH]c3ccccc13)[C@@](C(=O)OC)(c1cc3c(cc1OC)N(C)[C@@H]1[C@@](O)(C(=O)OC)[C@H](OC(C)=O)[C@]4(CC)C=CCN5CC[C@]31[C@@H]54)C2	x	x	n[19.4 µM]	x	x	x	x
O=C(O)CSc1nc2sc3c(c2c(=O)n1Cc1ccccc1)CCCCC3	n	n	n	n	n	n	x
Cc1cc(C(=O)NCc2cc(C(=O)O)co2)co1	n	20µM	79µM	u	n	n	30	Pol kappa inh-2=17
N#Cc1c(/N=C/c2ccc(-c3ccccc3C(=O)O)o2)sc2c1CCCC2	n	28µM	n	u	n	28µM	67
O=C(NCCN1CCN(C(=O)NC2CCCCC2)CC1)NC1CCCCC1	n	n	n	n	n	n	x
Cc1ccc2nc(/C(C#N)=C/c3ccc(-c4ccccc4C(=O)O)o3)[nH]c2c1	u	20µM	u	u	n[11.6 µM]	22µM	x	Pol kappa inh-2=u
CCC1=NN2C(=N)/C(=C\c3cccn3-c3c(C)cccc3C)C(=O)N=C2S1	n	n	n	n	n	n	x
COc1cc(/C=C/c2ccc3ccccc3n2)cc(OC)c1OC	u	x	n	n	x	x	x
COc1ccc(/C=C/c2ccccn2)cc1	n	x	n	n	x	x	x
COc1ccc(C(=O)NCC(=O)OCC(=O)Nc2sccc2C#N)cc1OC	n	50µM	u	n	n	u	u
Cc1ccc(S(=O)(=O)NN=Cc2c(O)ccc3ccccc23)cc1	x	n	x	x	n	x	x
Cc1cc(=O)oc2c(CN3CCC(C)CC3)c(O)c(Cl)cc12	n	13µM	u	u	u	16µM	u
COc1c(-c2coc3cc4c(cc3c2=O)CC(O)C(C)(C)O4)ccc2c1C=CC(C)(C)O2 (stereo not drawn)	x	x	n	x	x	x	x
O=C1c2cccc([N+](=O)[O-])c2C(=O)N1CCO	n	n	n	n	n	n	x
